Data published in PubChem BioAssay (NCATS).
The source made the active and inactive calls. Calls come from the whole dose curve.

Experiment: qHTS drug screen for cell cycle checkpoint inhibitors in PARPi-resistant BRCA-mutant ovarian cancer cell lines. (AID 1963452)
Details: PEO1/OlaR viability, CellTiter-Glo luminescence, 96 h; for Z-AUC: stronger effect = lower value
In short: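 PEO1, PEO4 and PEO1/OlaR ovarian cancer cells, 600 per well, exposed 96 h at 37C to a dilution series. Viability read by CellTiter-Glo luminescence, normalized to DMSO and empty wells; activity summarized as Z-AUC.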

[1] = measured here: PEO1 parental Z-AUC
Potency is the fitted concentration of half-maximal effect.

| SMILES | Z-AUC | Z-AUC [1] | Z-AUC (measured here: PEO4 Z-AUC) | Potency |
| --- | --- | --- | --- | --- |
| CS(=O)(=O)c1ccc(-c2nnc(/C=C/c3nnc(-c4ccc(C#N)cc4)o3)n2-c2ccccc2Cl)nc1 | -0.316 (inactive) | 0.177 | -0.0878 | – |
| C#CC[C@H](c1nc2cc(Cl)ccc2c(=O)n1Nc1ccccc1)N(CCCN)C(=O)c1cccc(Cl)c1F | – | -1.73 | -1.5 | 1.23 µM (active) |
| CCS(=O)(=O)N1CCN(c2ccc(Nc3ncc(C(N)=O)c(NC4CC4)n3)cc2)CC1 | 0.319 (inactive) | -0.223 | -0.0452 | – |
| CO[C@H]1C[C@@H]2CC[C@@H](C)[C@@](O)(O2)C(=O)C(=O)N2CCCC[C@H]2C(=O)O[C@H]([C@H](C)C[C@@H]2CC[C@@H](OP(C)(C)=O)[C@H](OC)C2)CC(=O)[C@H](C)/C=C(\C)[C@@H](O)[C@@H](OC)C(=O)[C@H](C)C[C@H](C)/C=C/C=C/C=C/1C | 0.099 (inactive) | 0.103 | -0.0432 | – |
| O=C(c1ccc(/C=C/c2n[nH]c3ccccc23)cc1)N1CCNCC1 | -0.885 (inactive) | -0.223 | -0.438 | – |
| CCNCc1nc2c(N)nc3ccccc3c2n1CC(C)(C)O | -0.12 (inactive) | 0.65 | 0.404 | – |
| CCCCc1nc2cc(/C=C/C(=O)NO)ccc2n1CCN(CC)CC | 0.0461 (inactive) | -0.0677 | -0.293 | – |
| CCN1CCN(Cc2ccc(NC(=O)c3ccc(C)c(NC(=O)c4cncc(-c5cccs5)c4)c3)cc2C(F)(F)F)CC1 | -1.84 (inactive) | -1.46 | -0.887 | – |
| CCOc1cc2ncc(C#N)c(Nc3ccc(F)c(Cl)c3)c2cc1NC(=O)/C=C/CN(C)C | -0.44 (inactive) | -0.362 | -0.838 | – |
| COCCOc1ccc(N2CCN(CCn3ncc4c3nc(N)n3nc(-c5ccco5)nc43)CC2)cc1 | -0.648 (inactive) | -0.346 | -0.723 | – |
| COc1ccc(N(C)c2nc(C)nc3ccccc23)cc1 | – | -2.78 | -2.81 | 0.0039 µM (active) |
| COc1cc2ncnc(Nc3ccc(F)c(Cl)c3)c2cc1NC(=O)/C=C/CN1CCCCC1 | – | -1.17 | -1.24 | 6.92 µM (active) |
| CCn1c(=O)c(-c2ccn[nH]2)cc2c(C)nc(N)nc21 | -0.643 (inactive) | -0.106 | -0.63 | – |
| CC(C)c1cc(CNc2nc(Nc3cc(C4CC4)[nH]n3)cc(N3CCN(C)CC3)n2)on1 | – | -1.91 | -2.1 | 0.549 µM (active) |
| COC(=O)N[C@@H](C)CNc1nccc(-c2cn(C(C)C)nc2-c2cc(Cl)cc(NS(C)(=O)=O)c2F)n1 | -0.294 (inactive) | -0.151 | -0.157 | – |
| O=C(C(c1ccccc1)c1ccccc1)N1CCN(CC(O)COc2cccc3ncccc23)CC1 (stereo unspecified) | 0.889 (inactive) | 0.623 | 0.296 | – |

| SMILES | Z-AUC | Z-AUC [1] | Z-AUC (measured here: PEO4 Z-AUC) | Potency |
| --- | --- | --- | --- | --- |
| Cc1cc(OCc2nnc(SC3CCCC3)n2-c2cccnc2)ccc1-c1ccc(S(C)(=O)=O)cc1 | -1.33 (inactive) | -3 | -2.2 | – |
| CN1CCN(c2ccc(C(=O)Nc3n[nH]c4ccc(Cc5cc(F)cc(F)c5)cc34)c(NC3CCOCC3)c2)CC1 | -0.903 (inactive) | -1.2 | -1.38 | – |
| CC(C)(C)C(=O)CN1C(=O)[C@H](NC(=O)Nc2cccc(C(=O)O)c2)CN(C2CCCCC2)c2ccccc21 | 1.75 (inactive) | 1.32 | 1.22 | – |
| O=C(NCc1cccc(O)c1)Nc1nc(-c2ccncc2)cs1 | -0.136 (inactive) | 0.195 | -0.295 | – |
| NC[C@@](O)(c1ccc(Cl)cc1)c1ccc(-c2cn[nH]c2)cc1 | – | -1.09 | -1.28 | 13.8 µM (active) |
| CCO[C@@H]1OC(=O)C[C@@H]1NC(=O)[C@@H]1CCCN1C(=O)[C@@H](NC(=O)c1ccc(N)c(Cl)c1)C(C)(C)C | 0.612 (inactive) | 0.457 | 0.143 | – |
| CC1=C(CO)C(=O)O[C@@H]([C@@H](C)[C@H]2CC[C@H]3[C@@H]4C[C@H]5O[C@]56[C@@H](O)C=CC(=O)[C@]6(C)[C@H]4CC[C@]23C)C1 | -1.4 (inactive) | -1.83 | -1.49 | – |
| Cc1[nH]nc(C(F)(F)F)c1Cc1sc2c(c1C(=O)N1C[C@](C)(O)CO1)c(=O)n(C)c(=O)n2C(C)C | 0.988 (inactive) | 0.611 | 0.623 | – |
| O=C(O)c1ccc(CN2CCC(CN[C@@H]3C[C@H]3c3ccccc3)CC2)cc1 | -0.0301 (inactive) | 1.03 | 0.899 | – |
| COc1cc2c(NC3CCN(CC4CCCCC4)CC3)nc(N3CCCN(C(C)C)CC3)nc2cc1OCCCN1CCCCC1 | 0.256 (inactive) | 0.301 | -0.248 | – |
| CC(C)c1c2cc(-c3ccnc(NC4CCC(NC5CCOCC5)CC4)n3)ccc2nn1C (stereo unspecified) | -1.95 (inactive) | -2.05 | -1.88 | – |
| Cc1cc(O)c(-c2ccc([C@@H](C)CN(C)C)cc2)c2c1[nH]c(=O)c1sccc12 | -1.8 (inactive) | -2.07 | -2.02 | – |
| CC(O)c1cc(C(=O)N[C@@H](C)Cn2ccc(-c3ccc(C#N)c(Cl)c3)n2)n[nH]1 (stereo partly specified) | -0.266 (inactive) | -0.668 | -0.279 | – |
| C[C@@H]1CCN(C(=O)N2CCCC2)C[C@@H]1N(C)c1ncnc2[nH]ccc12 | -0.093 (inactive) | 0.799 | 1.07 | – |
| Cc1ccc(NC(=O)Nc2cc(C(F)(F)F)ccc2F)cc1Nc1ccc2c(c1)NC(=O)/C2=C\c1ccc[nH]1 | 0.377 (inactive) | 0.106 | 0.2 | – |
| Cc1ccc(-c2ccc3c(ccc4sc5c(c43)NC[C@@H](C)NC5=O)n2)cn1 | -0.119 (inactive) | 0.305 | -0.383 | – |
